Screening data (PubChem)
HIV RNase H inh: HIV-1 RT RNase H inhibitors, primary screen, biochemical, fluorescence | RT-RNase H RNA/DNA duplex cleavage | inhibition, % at 10 µM | actives 1.9% (n = 65,000) | AID 565, 2006; in the data active = inhibition above about 50%
* marks the source's active call; other numbers are inactive results. Many of the other results were omitted from the sample, so hits are more common in it than they were.

SMILES	HIV RNase H inh
CCOC(=O)/C=C1\SCC(=O)N1CCOc1cccc(Br)c1	-36.5
COc1cc(CC(=O)Nc2ccc(S(=O)(=O)N(C)C)cc2)cc(OC)c1OC	-1.2
COc1ccc(C2CC(=O)C(C=NCCN3CCOCC3)=C(O)C2)cc1 (stereo unspecified)	54.0*
c1ccc(CNc2nc3ccccc3[nH]2)cc1	-0.9
Cc1nc(N)nc(C)c1Cc1ccccc1	-7.0
Cc1ccc(-c2nc3ncccn3c2Nc2ccc3c(c2)OCCO3)o1	21.0
O=C(Nc1ccc(N2CCOCC2)cc1)C1CCCN(S(=O)(=O)c2cccc(C(F)(F)F)c2)C1 (stereo unspecified)	5.8
COc1ccc(C(=O)NC(C)c2nnc(SCC(=O)Nc3nc4ccccc4s3)n2C)cc1 (stereo unspecified)	-1.1
CCOC(=O)c1c(NC(=O)COC)sc2c1CCCC2	-38.6
Clc1ccc(COc2ccccn2)c(Cl)c1	-16.5
Cc1ccc(N(C)C(=O)N2CCN(c3ccccn3)CC2)cc1	-11.2
CCOc1ccccc1N1Cc2cc(C)c(C)cc2C1	52.7*
CCOc1ccccc1N1CCN(C(=O)c2cc(C)oc2C)CC1	-7.6
CCCc1[nH]nc2c1C(c1ccc(OCCN3CCOCC3)c(OC)c1)C(C#N)=C(N)O2 (stereo unspecified)	1.6
COc1ccc(OC)c(CN2CCN(c3ccccc3OC)CC2)c1	6.0
CCc1nnc(NC(=O)CSc2nnc(-c3ccco3)n2CC)s1	-0.3
CCn1c(SCC(=O)Nc2ccc3c(c2)OCCO3)nnc1-c1ccco1	-1.1
COc1ccc(C2(C(=O)NCCCN3CCOCC3)CCOCC2)cc1	-10.5
COc1cccc(-c2nnc(SCC(=O)OC(C)C)n2Cc2ccco2)c1	-2.4
Cc1cc(NC(=O)CSc2ccccc2)no1	-9.2
COc1ccc(N2CCCn3c2nc2c3c(=O)n(CCc3ccccc3)c(=O)n2C)cc1	-21.0
N#CC1=C(N)NC(SCC(=O)Nc2ccccc2)=C(C#N)C12CCCC2	-12.3
Cc1nnc(NC(=O)NCN2C(=O)C3C4C=CC(C4)C3C2=O)s1 (stereo unspecified)	-6.0
COc1cccc(NS(=O)(=O)c2nc3nc(C)cc(C)n3n2)c1	-5.4
CCOC(=O)c1ccc(N2C(=O)C3C(C2=O)C(C(=O)c2ccc(Cl)cc2)N2CCCC32)cc1 (stereo unspecified)	17.7
SMILES	HIV RNase H inh
CCC(c1nnc(SCC(=O)NCCc2ccc(Cl)cc2Cl)o1)N(C)C (stereo unspecified)	50.8*
Cc1cc(C)c(C)c(OCC(=O)NCc2nc(-c3ccccc3)no2)c1	-2.6
O=c1cc(CN2CCN(C/C=C/c3ccccc3)CC2)c2cc(O)ccc2o1	0.2
O=C(CSc1ccccn1)c1ccc(F)cc1	64.5*
COc1ccc(-c2nnc(SCC(=O)c3cc(C)n(Cc4cccs4)c3C)o2)cc1	57.6*
O=C(CCCn1c(=O)c2ccccc2n(CC(=O)NCc2ccco2)c1=O)NCc1ccco1	-5.0
COc1cc(C)c(C#N)c(OC)n1	-1.3
Cc1ccc(-c2nc3cnccn3c2Nc2ccc3c(c2)OCO3)o1	-3.0
CCOC(=O)C(C)n1cnc2c(nnn2-c2cccc(Cl)c2)c1=O (stereo unspecified)	-6.5
CCCCn1c(=O)[nH]c(=O)c2c1nc(-c1ccncc1)n2CCOC	-24.3
O=C(NCN1C(=O)C2C3C=CC(C3)C2C1=O)Nc1nccs1 (stereo unspecified)	54.6*
COc1ccc(OC)c(N(CC(=O)Nc2ccc3c(c2)OCCO3)S(C)(=O)=O)c1	-3.1
CCc1ccc(C2CC(=O)N3CN(c4ccccc4)CSC3=C2C#N)cc1 (stereo unspecified)	61.5*
CC(=O)N1CCN(CCN=CC2=C(O)CC(c3ccc(Cl)cc3)CC2=O)CC1 (stereo unspecified)	-11.2
CCC(=O)/C=C1\Sc2ccc(OC)cc2N1CC	-4.6
CCc1cc2c(CN3CCN(CC)CC3)cc(=O)oc2cc1O	-3.0
Cc1nc2c(c(=O)n1CC1CCCO1)c1nc3ccccc3nc1n2Cc1ccc2c(c1)OCO2 (stereo unspecified)	37.6
Cc1cc2cc(CN(C(=O)C3CC3)C3CCCC3)c3nnnn3c2cc1C	-24.8
C=CCn1c(-c2cc(OC)c(OC)c(OC)c2)n[nH]c1=S	46.5
O=C(CSc1nnc(-c2ccco2)n1-c1ccccc1)N1CCOCC1	-20.0
COc1ccccc1N1C(=O)CC(Sc2nccc(C)n2)C1=O (stereo unspecified)	60.2*
CN1Cc2cc(C(=O)c3cc(Cl)cc(CSc4ncccn4)c3O)cnc2NC1=O	59.2*
CC(=O)Nc1ccc2nc(C3CCCCC3)[nH]c2c1	-22.0
c1cc(C(c2nnnn2C2CCCC2)N2CCOCC2)ccn1 (stereo unspecified)	-5.5
CN1C(=O)c2ccccc2C(C(=O)O)C1c1cn(C)c2ccccc12 (stereo unspecified)	1.8
SMILES	HIV RNase H inh
O=C(c1ccc(Br)cc1)N1CCN(S(=O)(=O)c2ccccc2)CC1	-5.8
O=C(C1CCN(S(=O)(=O)N2CCOCC2)CC1)N1CCN(c2ccccc2)CC1	-5.9
Nn1c(-c2ccccn2)nnc1-c1ccccn1	-8.2
CCn1nc(C(=O)O)c(=O)c2cc3c(cc21)OCO3	-6.2
CCOC(=O)C1CCCCN1Cc1ccccc1C(F)(F)F (stereo unspecified)	-8.4
Cc1ccc(-c2nc3cccnc3o2)cc1NC(=O)COc1ccc(Cl)cc1C	53.0*
Cc1csc(=Nc2ccc(S(=O)(=O)N3CCOCC3)cc2)n1Cc1ccco1	-55.1
O=c1[nH]c(/C(=N\O)c2ccccc2)no1	-4.9
COC(=O)CSc1nnc(-c2ccncc2)n1N	-3.6
O=C(N1CCOCC1)N1CCN(S(=O)(=O)N2CCCCC2)CC1	-14.1
Cc1ccc(C)c(/C(O)=C2\C(=O)C(=O)N(CCCN(C)C)C2c2cccnc2)c1 (stereo unspecified)	-8.4
N#CC1=C2SCN(c3ccc(F)cc3)CN2C(=O)CC1c1cccc(F)c1 (stereo unspecified)	51.3*
CCc1ccc(N2CSC3=C(C#N)C(c4cccs4)CC(=O)N3C2)cc1 (stereo unspecified)	54.2*
Cc1cc(C)nc(Nc2nc3ccccc3[nH]2)n1	10.0
Cc1cc(C)c(Cn2c(=O)n(CCCC(=O)NCc3ccco3)c(=O)c3ccccc32)c(C)c1	79.9*
COc1ccc(OC)c(N2Cc3cc(C)c(C)cc3C2)c1	62.0*
O=C(NCCC1=CCCCC1)C1CCCN(c2nc3ccccc3o2)C1 (stereo unspecified)	-5.1
Nn1c(SC/C=C/c2ccccc2)nnc1-c1ccncc1	52.1*
COc1ccc(OC)c(-n2cnnn2)c1	-9.8
COc1ccc(C2CC(=O)N3CN(c4ccc(C)c(Cl)c4)CSC3=C2C#N)cc1OC (stereo unspecified)	18.1
Cc1cc(C)c(C#N)c(N2CCSCC2)n1	-33.2
Brc1ccccc1-c1nnc2sc(Cc3ccccc3)nn12	-108.4
O=C(Nc1ccccc1-c1nc2ccccc2o1)c1ccc2c(c1)OCCO2	0.5
C=CC(=C)CC(NC)c1ccccc1 (stereo unspecified)	50.6*
CCOc1ccc(OCC)c(NC(=O)CN2CCC(NC(=O)c3cccc(F)c3)CC2)c1	9.9
COc1ccc(Cn2c(C)nc3c(c2=O)c2nc4ccccc4nc2n3Cc2ccco2)cc1	81.3*
